In PubChem BioAssay (NCI) one finds growth data, which are given here for six compounds.

Among the test systems are HCT-15 colon; HT29 colon; SNB-75 CNS; SNB-19 CNS; U251 CNS; PC-3 prostate; SK-MEL-5 melanoma; UACC-62 melanoma; LOX IMVI melanoma; SK-MEL-28 melanoma; SK-MEL-2 melanoma; EKVX NSCLC; SN12C renal; UO-31 renal; TK-10 renal; ACHN renal; CAKI-1 renal; A498 renal; CCRF-CEM leukemia; MOLT-4 leukemia.
Assay in all cases: NCI-60 one-dose screen, 48 h (100 = growth as untreated, 0 = no growth, -100 = all killed)
Holding throughout (conditions): 10 µM unless noted

Compounds without any hit were thinned out: in the full panel of roughly 83,000, 20% have a hit.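 Values shown are percent growth following 48 h exposure of cells in 96-well plates to a single concentration of compound; below 10 was considered active.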 Values without a mark were called inactive. Calls of active or inactive are those of the source.

Regarding `COc1ccc(-c2nc(N/N=C/c3cccc(O)c3)nc(N3CCOCC3)c2C#N)cc1`, the growth with HCT-15 colon is 46.9%; in the experiment with HT29 colon it was 72.6%; in the experiment on SNB-75 CNS, 23.6%; in the experiment on SNB-19 CNS, 85.9%; with U251 CNS, 58.9%; in the experiment with PC-3 prostate, 56.5%. Moreover, the growth with SK-MEL-5 melanoma is 80.1%; with UACC-62 melanoma, 90.1%; in the experiment with LOX IMVI melanoma, 79.6%; in the experiment with SK-MEL-28 melanoma it was 33.9%; in the experiment with SK-MEL-2 melanoma, 85.6%; in the experiment with EKVX NSCLC, 88.7%. Further, the growth with SN12C renal is 78.3%; with UO-31 renal it was 34.4%; in the experiment with TK-10 renal, 88.4%; in the experiment with ACHN renal, 57.8%; in the experiment with CAKI-1 renal, 77%; with A498 renal it was 85.7%. For the same compound, the growth with CCRF-CEM leukemia was 26.3%; in the experiment on MOLT-4 leukemia, 39.8%.

On to `COc1ccc(C(O)c2cc3c(N)c(C(=O)Nc4cccc(OC)c4)sc3nc2C)cc1` (stereo not given), for which the growth in the experiment on HCT-15 colon is 15.6%; in the experiment with HT29 colon, 2.47% (active); in the experiment on SNB-75 CNS, -2.98% (active); with SNB-19 CNS, 36.1%; with U251 CNS, 9.2% (active); in the experiment on PC-3 prostate, 16.2%. The growth in the experiment on SK-MEL-5 melanoma was -35.4% (active); in the experiment with UACC-62 melanoma, 23.6%; with LOX IMVI melanoma, 30.8%; in the experiment on SK-MEL-28 melanoma it was 59%; in the experiment on SK-MEL-2 melanoma, 22.6%; in the experiment with EKVX NSCLC, 33.8%. In addition, the growth in the experiment on SN12C renal is 23.6%; with UO-31 renal it was 25%; in the experiment with TK-10 renal it was 39.9%; in the experiment on ACHN renal, 27%; in the experiment with CAKI-1 renal it was 24.4%; with A498 renal it was -17% (active). Further, the growth was 7.53% (active) in the experiment on CCRF-CEM leukemia and 16.3% with MOLT-4 leukemia.

Regarding `CCCCCCCCCCCCCCCC(=O)OC[C@@]1(O)C[C@@]23CC[C@@H]4C(C)(C)CCC[C@@]4(C)[C@@H]2CC[C@H]1C3`, the growth is 97.9% with HCT-15 colon; 92.2% in the experiment with HT29 colon; 112% with SNB-75 CNS; 102% in the experiment with SNB-19 CNS; 95.8% in the experiment on U251 CNS; 94.8% in the experiment with PC-3 prostate. The growth with SK-MEL-5 melanoma was 98.3%; in the experiment on UACC-62 melanoma, 85.8%; in the experiment on LOX IMVI melanoma it was 93.4%; in the experiment on SK-MEL-28 melanoma, 121%; with SK-MEL-2 melanoma, 105%; in the experiment on EKVX NSCLC it was 109%. In addition, the growth in the experiment with SN12C renal is 93.6%; in the experiment on UO-31 renal it was 84.7%; with TK-10 renal, 100%; in the experiment with ACHN renal, 106%; in the experiment on CAKI-1 renal, 74.2%; in the experiment with A498 renal it was 97.7%. Also, the results for the growth in the experiment on CCRF-CEM leukemia and with MOLT-4 leukemia were 43.2% and 57.3%, respectively.

Regarding `O=C(NCCc1ccccn1)OCc1nc2nc(Cl)nc(N3CCOCC3)c2[nH]1`, the growth was -27.2% (active) in the experiment on HCT-15 colon; -28.9% (active) with HT29 colon; 2.59% (active) with SNB-75 CNS; 37.2% in the experiment with SNB-19 CNS; 16.3% in the experiment with U251 CNS; 22.7% in the experiment on PC-3 prostate. Further, the growth in the experiment with SK-MEL-5 melanoma was -10.8% (active); in the experiment on UACC-62 melanoma it was 24.6%; in the experiment with LOX IMVI melanoma, -49.9% (active); in the experiment on SK-MEL-28 melanoma, 41.9%; with SK-MEL-2 melanoma, -16% (active); in the experiment on EKVX NSCLC, 72.4%. The growth in the experiment on SN12C renal is 28.6%; with UO-31 renal it was 31.8%; in the experiment with TK-10 renal, -29.4% (active); with ACHN renal it was -94.9% (active); in the experiment on CAKI-1 renal it was 7.47% (active); in the experiment on A498 renal it was -9.02% (active). Moreover, the growth in the experiment with CCRF-CEM leukemia was 0.909% (active); with MOLT-4 leukemia, 4.05% (active).

For the compound `CC(=O)OCC(=O)[C@@]1(O)CC[C@H]2[C@@H]3CC(=C(Br)Br)C4=CC(=O)CC[C@]4(C)[C@H]3C(=O)C[C@@]21C`, the growth is 94.4% in the experiment on HCT-15 colon; 92.1% with HT29 colon; 81.2% in the experiment on SNB-75 CNS; 92.6% with SNB-19 CNS; 82.9% in the experiment with U251 CNS; 76.1% in the experiment on PC-3 prostate. Moreover, the growth in the experiment on SK-MEL-5 melanoma is 95.2%; in the experiment with UACC-62 melanoma it was 82.5%; in the experiment on LOX IMVI melanoma it was 97.3%; in the experiment on SK-MEL-28 melanoma, 102%; in the experiment with SK-MEL-2 melanoma, 78.7%; in the experiment with EKVX NSCLC, 90.1%. Further, the growth is 93.6% with SN12C renal; 68.3% with UO-31 renal; 91.2% with TK-10 renal; 94.1% with ACHN renal; 81.7% in the experiment on CAKI-1 renal; 79.5% in the experiment on A498 renal. The values for the growth in the experiment on CCRF-CEM leukemia and in the experiment on MOLT-4 leukemia were 83.3% and 93.1%, respectively.

In the case of `CNC(=O)c1c(NC(=O)c2ccc(C(C)C)cc2)sc2c(CN(C)C)c(O)ccc12`, the growth was 14.2% in the experiment on HCT-15 colon; 87.1% in the experiment on HT29 colon; 98.1% in the experiment with SNB-75 CNS; 103% with SNB-19 CNS; 81.7% with U251 CNS; 79.4% with PC-3 prostate. In addition, the growth with SK-MEL-5 melanoma was 96%; in the experiment on UACC-62 melanoma, 99.9%; in the experiment on LOX IMVI melanoma it was 57.3%; with SK-MEL-28 melanoma it was 94.5%; with SK-MEL-2 melanoma it was 90.2%; in the experiment on EKVX NSCLC, 90.2%. The growth was 99.4% with SN12C renal; 64.5% in the experiment on UO-31 renal; 86.8% in the experiment on TK-10 renal; 66.6% in the experiment with ACHN renal; 85.1% with CAKI-1 renal; 58.9% in the experiment with A498 renal. Moreover, the growth is 56.7% in the experiment on CCRF-CEM leukemia and 72.4% in the experiment on MOLT-4 leukemia.
